PLK1 PBD inh: qHTS for Inhibitors of PLK1-PDB (polo-like kinase 1 - polo-box domain): Primary Screen. 360,000 tested, 2.8% active. Plk1 PBD binding of FITC phosphopeptide, fluorescence polarization. Potency, µM, usual class: inhibitors; also: series mostly up to about 57 µM; nearly all actives have a fitted effect of over 65% in size
Tau FP inhib: qHTS for Inhibitors of Tau Fibril Formation, Fluorescence Polarization; Microtubule-associated protein tau (Homo sapiens), P10636; K18 P301L tau heparin fibrillization, Alexa594 FP, 6 h; Potency, µM (top dose mostly 57.7 µM), usual class: inhibitors; 280,000 tested, 0.39% active; also: nearly all actives have a fitted effect of over 55% in size
Target sequence (P10636 561-689 P618L limits assumed): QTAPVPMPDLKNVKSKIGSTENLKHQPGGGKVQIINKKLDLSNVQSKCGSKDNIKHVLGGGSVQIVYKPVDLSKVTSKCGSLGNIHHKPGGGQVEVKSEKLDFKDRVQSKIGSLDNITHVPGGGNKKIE
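Human tau K18 […] P301L fragment, 15 uM unlabeled plus 0.24 uM Alexa 594-labeled tau (final), with compound and 20 uM heparin in 100 mM sodium acetate pH 7; 6 hr at 37 C, then Alexa 594 FP read.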
Sfp PPTase inh: qHTS Assay for Inhibitors of Bacillus subtilis Sfp phosphopantetheinyl transferase (PPTase); 4'-phosphopantetheinyl transferase ffp (Bacillus subtilis), Q9F4F7; Biochemical Sfp PPTase activity, qHTS; Potency, µM, hits mostly inhibitors; 310,000 tested, 3.5% active;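 also: the enzyme is Sfp with the accession as filed and its product quenches rhodamine fluorescence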
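Fluorescence-quenching assay with 15 nM Sfp, 5 uM rhodamine-CoA and 12.5 uM BHQ-2-labelled ybbR peptide in pH 7.6 Hepes/MgCl2 buffer. Enzyme was pre-incubated with compound for 15 min at room temperature. Rate was taken from the 30-min fluorescence change (525/598 nm).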
VDR inh: Inhibitors of the vitamin D receptor (VDR): qHTS; Potency, µM, usual class: inhibitors; 400,000 tested, 0.93% active; VDR-SRC2-3 peptide fluorescence polarization, 2 h; AID 504847, 2011
Target sequence (P11473 whole entry, looked up): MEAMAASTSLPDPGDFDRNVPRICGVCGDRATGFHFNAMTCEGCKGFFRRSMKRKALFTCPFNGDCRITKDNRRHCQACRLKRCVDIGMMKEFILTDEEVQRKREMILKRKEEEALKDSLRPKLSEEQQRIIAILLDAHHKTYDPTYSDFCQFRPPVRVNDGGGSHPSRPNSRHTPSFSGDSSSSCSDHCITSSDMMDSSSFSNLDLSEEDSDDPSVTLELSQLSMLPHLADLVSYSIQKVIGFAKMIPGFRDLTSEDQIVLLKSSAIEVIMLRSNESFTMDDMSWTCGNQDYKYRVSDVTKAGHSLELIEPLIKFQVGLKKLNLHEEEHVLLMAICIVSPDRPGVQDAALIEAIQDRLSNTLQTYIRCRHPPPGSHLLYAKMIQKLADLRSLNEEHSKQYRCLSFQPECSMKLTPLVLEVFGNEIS
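Signal is fluorescence polarization, reporting how far test compounds block the interaction of VDR with the SRC2-3 coregulator peptide after a 2 h room-temperature incubation.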
Tau fluor counter: Counterscreen qHTS for Inhibitors of Tau Fibril Formation, Fluorescence Polarization; tau K18 P301L Alexa594 fluorescence, heparin fibrillization; Potency, µM (series often up to 57.7 µM); 280,000 tested, 0.93% active; also: nearly all actives have a fitted effect of over 55% in size
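Human tau K18 P301L (15 uM unlabeled, 0.24 uM Alexa 594-labeled) in 100 mM sodium acetate pH 7 with 20 uM heparin, 6 hr at 37 C. ThT 30 uM added, 1 hr ambient; Alexa 594 FP and total fluorescence read at 555/632 nm.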
Tau ThT inhib: qHTS for Inhibitors of Tau Fibril Formation, Thioflavin T Binding. recombinant tau K18 P301L, heparin-induced fibrillization, ThT fluorescence. AID 1460, 2008. 270,000 tested, 2.1% active. Potency, µM (series often up to 57.4 µM), actives largely listed as inhibitors; also: nearly all actives have a fitted effect of over 55% in size
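Using a mix of unlabeled (15 uM) and Alexa 594-labeled (0.24 uM) tau K18 P301L, heparin-triggered fibrillization over 6 hr at 37 C was scored by ThT fluorescence.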
Numbers stand for hits; ! = not active in a repeat; [ ] = remark or other dose. Sampled rows, rich in hits. Any-hit rate of the full collection: about 6%. Calls follow the shape of the dose curve; as a rule, active = well fitted curve in the direction sought with a large enough effect; inconclusive = small, poorly fitted or top-dose-only effect, or another doubt; inactive = no such curve, though single readings can be large; an effect the other way counts as inactive or inconclusive.

`Cc1cc(N2CCCC2)ccc1C=C(C#N)C#N` gave PLK1 PBD inh inconclusive, Tau FP inhib inactive, Sfp PPTase inh inactive, VDR inh inconclusive, Tau fluor counter inactive and Tau ThT inhib inactive.
Screening C[C@@H](NC(=O)[C@@H](N)Cc1ccc(O)cc1)C(=O)NCC(=O)N(C)[C@@H](Cc1ccccc1)C(=O)NCCO returned Sfp PPTase inh inactive and VDR inh inactive.
`Cc1ccc(/C=C2\C(=O)NC(=O)N(Cc3ccccc3Cl)C2=O)o1` gave PLK1 PBD inh 0.844µM, Tau FP inhib inactive, Sfp PPTase inh 70.8µM, VDR inh inactive, Tau fluor counter inactive and Tau ThT inhib inconclusive.
Screening NCCc1cccc(O)c1 returned Tau FP inhib inactive, Sfp PPTase inh inactive, VDR inh inactive, Tau fluor counter inactive and Tau ThT inhib inactive.
`Cn1cc(C(=O)Cc2ccccc2)c2ccccc21` gave PLK1 PBD inh 27µM, Tau FP inhib inactive, Sfp PPTase inh inactive, VDR inh inconclusive, Tau fluor counter inactive and Tau ThT inhib inactive.
Screening COc1ccc(C(=O)Oc2cccc3cccnc23)cc1S(=O)(=O)N1CCOCC1 returned PLK1 PBD inh inactive, Tau FP inhib inactive, Sfp PPTase inh 44.7µM, VDR inh inactive, Tau fluor counter inactive and Tau ThT inhib inactive.
For Cc1nnc2n1-c1sc(CCC(=O)N3CCOCC3)cc1C(c1ccccc1Cl)=NC2 the results were Tau FP inhib inactive, Sfp PPTase inh inactive, Tau fluor counter inactive and Tau ThT inhib inactive.
For CCOC(=O)CSc1nn(-c2ccccc2)c(=S)s1 the results were PLK1 PBD inh inactive, Tau FP inhib inconclusive, Sfp PPTase inh inactive, VDR inh inactive, Tau fluor counter inactive and Tau ThT inhib inactive.
For CCOc1cc(-c2ccc(N)c(OCC)c2)ccc1N the results were PLK1 PBD inh 3.4µM, Tau FP inhib inactive, Sfp PPTase inh inactive, VDR inh inactive, Tau fluor counter inconclusive and Tau ThT inhib inconclusive.
Cn1c(O)c(/C=N/Nc2ccccc2)c(=O)n(C)c1=O was read as PLK1 PBD inh inactive, Tau FP inhib inactive, Sfp PPTase inh 56µM, VDR inh inactive, Tau fluor counter inactive and Tau ThT inhib inconclusive.
Screening CN1/C(=C\C=C\C2=[N+](C)c3ccc4ccccc4c3C2(C)C)C(C)(C)c2ccccc21 returned Tau FP inhib inconclusive, Sfp PPTase inh 16µM, Tau fluor counter 0.32µM[fluorescent] and Tau ThT inhib 1.4µM.
For [Cl][In]([Cl])[Cl] the results were Sfp PPTase inh 45µM and VDR inh inactive.
`CC1=C(C(=O)O)N2C(=O)[C@@H](NC(=O)CCCC(=O)O)[C@H]2SC1` gave PLK1 PBD inh inactive, Tau FP inhib inactive, Sfp PPTase inh 5µM, VDR inh inactive, Tau fluor counter inactive and Tau ThT inhib inactive.
Screening NC(=O)CSP(=O)(c1ccccc1)c1ccccc1 returned PLK1 PBD inh inconclusive, Tau FP inhib inconclusive, Sfp PPTase inh 15.8µM, VDR inh inactive, Tau fluor counter inactive and Tau ThT inhib 28.2µM.
For CN1CSC(=S)N(C)C1 the results were PLK1 PBD inh inconclusive, Tau FP inhib inactive, Sfp PPTase inh 45µM, VDR inh inactive, Tau fluor counter inactive and Tau ThT inhib inactive.
`COc1ccc(CCNc2nccn(-c3ccc(C)c(C)c3)c2=O)cc1OC` gave Tau FP inhib inactive, VDR inh inactive, Tau fluor counter inactive and Tau ThT inhib inconclusive.
CCN(CC)C(=O)Cn1cc(/C=C2\C(=O)NC(=O)N(c3ccccc3F)C2=O)c2ccccc21 was read as PLK1 PBD inh 4.7µM, Sfp PPTase inh inconclusive and VDR inh 79µM.
Screening CCCCCCCSc1cc(OC)c(CCN(C)C)cc1OC returned PLK1 PBD inh inactive, Tau FP inhib inactive, Sfp PPTase inh 14µM, VDR inh inactive, Tau fluor counter inactive and Tau ThT inhib inconclusive.
Screening CCCN1CCc2cccc3c2[C@H]1Cc1ccc(O)c(O)c1-3 returned PLK1 PBD inh inactive and VDR inh 7.9µM!.
O=C(O)CCCC[C@@H]1SC[C@@H]2NC(=O)N[C@@H]21 was read as PLK1 PBD inh inactive and VDR inh inconclusive.
C[C@]12CC[C@H]3[C@@H](CCC4=CC(=O)CC[C@@H]43)[C@@H]1CC[C@@H]2O was read as PLK1 PBD inh inactive, Tau FP inhib inactive, Sfp PPTase inh inactive, VDR inh inactive, Tau fluor counter inactive and Tau ThT inhib inactive.
For COc1cc2c(ccc3c4cc(OC)c(OC)cc4c[n+](C)c23)cc1O the results were PLK1 PBD inh inactive and VDR inh inactive.
`C=CCN1C(=O)NC(=O)/C(=C/c2ccc(OC)c(COc3ccc(NC(C)=O)cc3)c2)C1=O` gave PLK1 PBD inh 11µM, Tau FP inhib inactive, Sfp PPTase inh 45µM, VDR inh 79µM, Tau fluor counter inactive and Tau ThT inhib inconclusive.
`Oc1ccc2c3c1O[C@H]1[C@@H](O)CC[C@@]4(O)C(C2)N(CC2CCC2)CCC314` (stereo partly drawn) gave Tau FP inhib inactive, Sfp PPTase inh inactive, VDR inh inactive, Tau fluor counter inactive and Tau ThT inhib inactive.
COC(=O)CN1CN(c2ccccc2)C2(CCN(Cc3ccc4ccccc4c3)CC2)C1=O was read as Tau FP inhib inactive, Sfp PPTase inh 71µM, VDR inh inconclusive, Tau fluor counter inactive and Tau ThT inhib inactive.
`O=C1NC(=O)N(c2cccc(F)c2)C(=O)/C1=C/c1ccc(N2CCOCC2)cc1` gave PLK1 PBD inh 12µM, Tau FP inhib inactive, Sfp PPTase inh 32µM, VDR inh inactive, Tau fluor counter inactive and Tau ThT inhib inconclusive.
For CCOC(=O)[C@]12Cc3cc(C)ccc3[C@H]1N(C1CCCCC1)C(=O)c1ccccc12 the results were PLK1 PBD inh 2.67µM.
Screening COCCN1C(=O)/C(=C/c2c(OC)cc(OC)cc2OC)C(=O)N(c2ccccc2)C1=O returned PLK1 PBD inh inconclusive, Tau FP inhib inactive, Sfp PPTase inh inactive, VDR inh inactive, Tau fluor counter inactive and Tau ThT inhib inactive.
Screening COc1cccc(CNC(=O)CSc2ccc(-c3ccco3)nn2)c1 returned PLK1 PBD inh inactive, Tau FP inhib inactive, Sfp PPTase inh 22.4µM, VDR inh inactive, Tau fluor counter inactive and Tau ThT inhib inactive.
Screening N#C/C(=C/c1ccc(O)c(O)c1)C(N)=S returned VDR inh 40µM.
Screening CN(C)C(=O)Oc1ccc(Cl)c2ccccc12 returned PLK1 PBD inh inactive, Tau FP inhib inactive, Sfp PPTase inh inactive, VDR inh inactive, Tau fluor counter inactive and Tau ThT inhib inactive.

High-throughput results (PubChem)
